# Source: article PMC5836133, “The intracellular immune receptor Rx1 regulates the DNA-binding activity of a Golden2-like transcription factor”
# Whole data set: some 16,000 sequences, median “e-score” near -0.044, cut for the highest 2% near 0.38. Many of the other results were omitted from the sample, so the highest values are more common in it than they were.
# Molecular target: T1, GST-NbGlk1(82-244) (Nicotiana benthamiana)
# T1 chain: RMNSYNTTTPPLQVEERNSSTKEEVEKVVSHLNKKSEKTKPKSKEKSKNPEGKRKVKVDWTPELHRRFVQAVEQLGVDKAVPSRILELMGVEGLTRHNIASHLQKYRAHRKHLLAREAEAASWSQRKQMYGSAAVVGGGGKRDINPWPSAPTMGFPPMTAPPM
# Test: protein-binding microarray; NbGlk1 is a Golden2-like transcription factor of Nicotiana benthamiana; high values mean tight binding
# Settings: protein: recombinant; tags: GST (pTH6838); dsDNA, one strand shown
row,Sequence,binding signal [E-score]
1,CAAAATCG,0.386 ± 0.0304
2,AATCTGTA,0.414 ± 0.00915
3,ATTTCGGA,0.309 ± 0.0179
4,AGCAATCG,0.308 ± 0.0291
5,AGTGATTC,0.282 ± 0.0766
6,AAATCAAA,0.309 ± 0.0265
7,ATCAGAAG,0.24 ± 0.0447
8,ATAGCGAT,0.247 ± 0.0104
9,ATTGAAAA,0.214 ± 0.0168
10,ACGGATAC,0.2607 ± 0.00125
11,ATAGATTA,0.339 ± 0.0049
12,ATTCAGGA,0.206 ± 0.0808
13,AAAATCCT,0.433 ± 0.0284
14,AATATGAT,0.222 ± 0.00614
15,ATAGGAAT,0.275 ± 0.0501
16,ACAATCAA,0.223 ± 0.00556
17,AATCTAGG,0.4332 ± 0.00364
18,AATTTCCT,0.255 ± 0.00447
19,ATTACTTA,0.22 ± 0.00767
20,ATCCGCCA,0.254 ± 0.0406
21,AAGCGGAT,0.227 ± 0.0367
22,ATCCGCCG,0.216 ± 0.0636
23,ATAACGTA,0.205 ± 0.0524
24,AATCTAAG,0.402 ± 0.0258
25,ATTGCGCA,0.301 ± 0.0513

row,Sequence,binding signal [E-score]
1,CAGATCTG,0.38 ± 0.0481
2,ACTCAGAT,0.255 ± 0.0118
3,ATATCGTC,0.328 ± 0.0135
4,ACAATCCG,0.334 ± 0.019
5,AGATATTA,0.379 ± 0.00115
6,AAAGATCG,0.278 ± 0.0495
7,ATATCGAC,0.32 ± 0.00903
8,ATCTCACA,0.289 ± 0.0836
9,AAGGGGAT,0.203 ± 0.0242
10,ATCTCCGC,0.293 ± 0.0913
11,AATCTGGG,0.428 ± 0.0442
12,AATCGTAT,0.339 ± 0.0131
13,AATTCTCA,0.243 ± 0.0881
14,AATCGACT,0.263 ± 0.0439
15,AATGCGAT,0.246 ± 0.145
16,ATCTCTTC,0.286 ± 0.00741
17,AAAATCGC,0.405 ± 0.00862
18,ATATCCGG,0.436 ± 0.0135
19,ACAGATTG,0.359 ± 0.0598
20,ATCTATCA,0.276 ± 0.0314
21,ATTTGCAC,0.305 ± 0.0821
22,AGAAGATC,0.383 ± 0.0277
23,ATTACCGC,0.289 ± 0.0145
24,AATACGTG,0.216 ± 0.0545
25,AGATTCGG,0.413 ± 0.00846

row,Sequence,binding signal [E-score]
1,ATCGTGCG,0.234 ± 0.00703
2,ATTCCTTG,0.228 ± 0.115
3,AAATTCGC,0.284 ± 0.0251
4,ATCCCAAT,0.201 ± 0.0789
5,AATCGGAT,0.357 ± 0.0422
6,ATCTCTAG,0.294 ± 0.0244
7,ATATTCAA,0.213 ± 0.11
8,AATCTGGA,0.452 ± 0.00746
9,ATGATTTG,0.257 ± 0.0544
10,ATATCTCG,0.435 ± 0.0109
11,AATATTTA,0.216 ± 0.021
12,ATAGATAC,0.26 ± 0.0116
13,ATCGGATA,0.33 ± 0.0178
14,AGGGGATC,0.316 ± 0.0502
15,ATTCCGGA,0.232 ± 0.0263
16,AGATTGCG,0.4943 ± 0.000727
17,AAATACGG,0.207 ± 0.0643
18,AAAGATTC,0.401 ± 0.00855
19,ATCGCACC,0.247 ± 0.126
20,AGGTAATC,0.416 ± 0.00105
21,ATATATCG,0.276 ± 0.0574
22,AATCCTGC,0.356 ± 0.0181
23,ATCGCAAA,0.234 ± 0.0734
24,AATATTCG,0.258 ± 0.049
25,ACTGGAAT,0.256 ± 0.0159

row,Sequence,binding signal [E-score]
1,AAAATATC,0.406 ± 0.00752
2,CAAATCCC,0.315 ± 0.0145
3,AAATTTTC,0.273 ± 0.00676
4,ATAATCCA,0.354 ± 0.0347
5,ATTCTGCA,0.266 ± 0.0788
6,CAATCTGC,0.305 ± 0.0551
7,ATAAAAAT,0.292 ± 0.0292
8,AATCCGAT,0.432 ± 0.00878
9,AGGATTCG,0.352 ± 0.0252
10,ATTGCGCG,0.378 ± 0.00773
11,AATCCCCG,0.362 ± 0.0401
12,AGAGAAAT,0.241 ± 0.00888
13,AATCAGGA,0.394 ± 0.0134
14,AGGGCAAT,0.201 ± 0.0755
15,AAAATCTA,0.4582 ± 0.0038
16,CAAATTTC,0.232 ± 0.00396
17,AAATCACC,0.333 ± 0.00843
18,ATCCTTTG,0.201 ± 0.0717
19,AGAATCAC,0.373 ± 0.0542
20,AAAAAAAT,0.286 ± 0.0488
21,AGGGAATC,0.477 ± 0.0128
22,AAATCTGT,0.446 ± 0.00579
23,AATCTCCC,0.387 ± 0.0218
24,ATCCTCAG,0.231 ± 0.0659
25,ATTTGTAA,0.266 ± 0.0497

row,Sequence,binding signal [E-score]
1,CAATATCA,0.299 ± 0.00874
2,AGCGGATA,0.27 ± 0.022
3,AAGCGATC,0.294 ± 0.0444
4,ATTTTTAG,0.235 ± 0.0033
5,AATCTAAT,0.412 ± 0.0116
6,ACGATCTC,0.295 ± 0.0231
7,CAAAATAC,0.244 ± 0.00367
8,AAATCTAT,0.419 ± 0.0237
9,ACGCAATA,0.2818 ± 0.000398
10,AATTTTAG,0.222 ± 0.0121
11,ATTACGTA,0.354 ± 0.0309
12,AAATCCAG,0.413 ± 0.0172
13,AAATCGTC,0.354 ± 0.0288
14,AAATTACC,0.252 ± 0.0504
15,ATATATTC,0.281 ± 0.0514
16,AATCAACA,0.259 ± 0.102
17,AATCCGCA,0.395 ± 0.0273
18,ACGGATTG,0.277 ± 0.0929
19,ATTTCATC,0.269 ± 0.0106
20,AGAATCCC,0.433 ± 0.00879
21,AAAATTTC,0.276 ± 0.00552
22,ACAAATCG,0.297 ± 0.0369
23,ATATTTCA,0.302 ± 0.00721
24,ATCTGCGA,0.35 ± 0.033
25,AGGAGATA,0.228 ± 0.0512

row,Sequence,binding signal [E-score]
1,AGATTCCT,0.4552 ± 0.00311
2,AGATCCTC,0.387 ± 0.0145
3,AATCCCTG,0.283 ± 0.0408
4,AAGCGAAT,0.291 ± 0.0479
5,AAAATCCG,0.446 ± 0.00893
6,AGATTGTC,0.3936 ± 0.00333
7,AGATCCTA,0.314 ± 0.00874
8,ATCCTCGC,0.205 ± 0.0887
9,AAATCTAG,0.452 ± 0.0158
10,ACTAATAT,0.2093 ± 0.00102
11,ACAGATTA,0.362 ± 0.0124
12,AAGGGAAT,0.259 ± 0.00401
13,AGTAAGAA,0.214 ± 0.0216
14,ATTGCGTC,0.2709 ± 0.000439
15,ATCTCACC,0.317 ± 0.00666
16,AGATTATC,0.398 ± 0.0119
17,CAATATCC,0.337 ± 0.0344
18,AAATCGGC,0.302 ± 0.0126
19,ATCTTAGC,0.246 ± 0.0788
20,CAAATTCA,0.203 ± 0.0475
21,ATCCTAGC,0.237 ± 0.018
22,ACAAATAA,0.23 ± 0.0836
23,CAATCAAA,0.214 ± 0.036
24,AGATTTAC,0.349 ± 0.00929
25,ATTACGAA,0.341 ± 0.0714

row,Sequence,binding signal [E-score]
1,ATATCCGC,0.4112 ± 0.0033
2,AATCCTTG,0.336 ± 0.0164
3,ATTTCCAA,0.36 ± 0.0335
4,AATGGATA,0.3 ± 0.0974
5,CACAATCC,0.366 ± 0.0571
6,ATCGATAC,0.245 ± 0.0652
7,ATAATCAC,0.214 ± 0.0373
8,AAATCCAC,0.43 ± 0.0323
9,ATTCGTAA,0.208 ± 0.00392
10,AGTAAATC,0.241 ± 0.0671
11,AATCTCTC,0.368 ± 0.0262
12,AAAGCAAT,0.27 ± 0.0827
13,CAAAGATA,0.225 ± 0.0785
14,ATCCTCCG,0.257 ± 0.0282
15,AATCAAGC,0.22 ± 0.0411
16,ATTATTTC,0.219 ± 0.0605
17,AATATCGA,0.326 ± 0.0506
18,ATTGCAGA,0.253 ± 0.0406
19,CAGATCCC,0.266 ± 0.0242
20,ACAAGAAT,0.273 ± 0.0228
21,ATCTATAG,0.288 ± 0.0139
22,AATCCACC,0.382 ± 0.0151
23,AAACGGAT,0.245 ± 0.00295
